Results taken from PubChem BioAssay AID1159580 (chemical genetic matrix, 2015).
“And” between values parts separate entries of the source, which are not always exact repeats. Identical values can stand only once. Hit rate of the full screen: of about 5,500 compounds, about 2,000 (36%) were called active. About 18% were inconclusive and are not listed. No stated cut-off is given here; in the data, active means normalized growth mostly below about 0.91 (no sharp cut-off); inconclusive means no clear call, values can overlap the other calls; inactive means mostly above about 0.92. The list shows a part of the results.

Test: chemical genetic growth profiling, strain panel (AID 1159580);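 further: tested at 20 µM; growth read once vehicle control cultures reached saturation at 30 °C; 1 = growth at the plate median or of vehicle wells; lower values mean less growth of the strain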
Conditions: S. cerevisiae deletion strains, growth OD

Measured: normalized growth

Nc1nc(=S)c2[nH]cnc2[nH]1
inactive: locus YAL013W, strain DEP1, active compounds read low 1.01 | locus YAL021C, strain ccr4, active compounds read low 0.946 | locus YAL026C, strain drs2, active compounds read low 0.971 | locus YAL030W, strain snc1, active compounds read low 0.975 | locus YBL061C, strain skt5, active compounds read low 0.988 | locus YBR009C, strain hhf1, active compounds read low 1.03 | locus YBR021W, strain FUR4, active compounds read low 0.999 | locus YBR023C, strain chs3, active compounds read low 0.969 | locus YBR171W, strain sec66, active compounds read low 0.974 | locus YBR229C, strain ROT2, active compounds read low 1 | locus YBR231C, strain swc5, active compounds read low 1.03 | locus YBR279W, strain paf1, active compounds read low 0.973 | locus YCL011C, strain gbp2, active compounds read low 0.971 | locus YCL016C, strain dcc1, active compounds read low 0.947 | locus YCL029C, strain bik1, active compounds read low 1.01 | locus YCL061C, strain MRC1, active compounds read low 0.993 | locus YCL069W, strain vba3, active compounds read low 0.976 | locus YCR088W, strain abp1, active compounds read low 0.98 | locus YDL005C, strain med2, active compounds read low 0.965 | locus YDL035C, strain GPR1, active compounds read low 1.02 | locus YDL040C, strain nat1, active compounds read low 0.982 | locus YDL074C, strain BRE1, active compounds read low 1.01 | locus YDL101C, strain DUN1, active compounds read low 1.01 | locus YDL134C, strain PPH21, active compounds read low 1.01 | locus YDL185W, strain tfp1, active compounds read low 0.996 | locus YDL192W, strain arf1, active compounds read low 1.01 | locus YDR001C, strain nth1, active compounds read low 0.982 | locus YDR069C, strain doa4, active compounds read low 0.982 | locus YDR101C, strain arx1, active compounds read low 0.986 | locus YDR137W, strain rgp1, active compounds read low 0.967 | locus YDR150W, strain NUM1, active compounds read low 1.01 | locus YDR159W, strain sac3, active compounds read low 0.957 | locus YDR162C, strain NBP2, active compounds read low 1.02 | locus YDR195W, strain ref2 0.988 | locus YDR297W, strain sur2, active compounds read low 1 | locus YDR318W, strain mcm21, active compounds read low 1 | locus YDR334W, strain swr1, active compounds read low 0.962 | locus YDR335W, strain msn5, active compounds read low 0.98 | locus YDR388W, active compounds read low 0.998 | locus YDR392W, strain spt3, active compounds read low 0.859 | locus YDR502C, strain sam2, active compounds read low 1 | locus YEL003W, strain gim4, active compounds read low 0.988 | locus YEL037C, strain rad23, active compounds read low 0.973 | locus YEL061C, strain CIN8 (second series), active compounds read low 0.975 | locus YEL061C, strain CIN8, active compounds read low 1.01 | locus YER015W, strain faa2, active compounds read low 0.983 | locus YER016W, strain bim1, active compounds read low 0.942 | locus YER110C, active compounds read low 1 | locus YER111C, strain swi4, active compounds read low 0.959 | locus YER155C, strain BEM2 (second series), active compounds read low 1 | locus YER155C, strain BEM2, active compounds read low 1.02 | locus YER167W, strain BCK2, active compounds read low 1.01 | locus YFR010W, strain ubp6, active compounds read low 1 | locus YGL078C, strain dbp3, active compounds read low 0.997 | locus YGL086W, strain mad1, active compounds read low 0.997 | locus YGL167C, strain pmr1, active compounds read low 0.979 | locus YGL173C, strain kem1, active compounds read low 0.98 | locus YGL227W, strain vid30, active compounds read low 0.973 | locus YGL240W, strain doc1, active compounds read low 1.01 | locus YGL248W, strain PDE1, active compounds read low 1.01 | locus YGL253W, strain hxk2, active compounds read low 0.961 | locus YGR078C, strain PAC10, active compounds read low 0.988 | locus YGR135W, strain pre9, active compounds read low 0.998 | locus YGR229C, strain SMI1, active compounds read low 0.99 | locus YGR252W, strain gcn5, active compounds read low 0.981 | locus YHR013C, strain ard1, active compounds read low 0.93 | locus YHR027C, strain rpn1, active compounds read low 0.99 | locus YHR030C, strain SLT2, active compounds read low 1.02 and 0.978 | locus YHR079C, strain IRE1 (second series), active compounds read low 1 | locus YHR079C, strain IRE1, active compounds read low 0.998 | locus YHR094C, strain hxt1, active compounds read low 0.998 | locus YHR129C, strain ARP1, active compounds read low 1.01 | locus YHR142W, strain chs7, active compounds read low 0.945 | locus YHR200W, strain rpn10, active compounds read low 0.998 | locus YIL066C, strain RNR3, active compounds read low 1.01 | locus YIL073C, strain SPO22, active compounds read low 1.04 | locus YIL125W, strain kgd1, active compounds read low 0.995 | locus YIR030C, strain dcg1, active compounds read low 1 | locus YJL092W, strain hpr5, active compounds read low 0.991 | locus YJL095W, strain BCK1 (second series), active compounds read low 0.964 | locus YJL095W, strain BCK1, active compounds read low 1.02 and 0.979 | locus YJL115W, strain asf1, active compounds read low 0.972 | locus YJL129C, strain trk1, active compounds read low 0.936 | locus YJL134W, strain LCB3, active compounds read low 1 | locus YJL154C, strain vps35, active compounds read low 0.971 | locus YJL164C, strain tpk1, active compounds read low 0.998 | locus YJL166W, strain qcr8, active compounds read low 1.01 | locus YJL168C, strain set2, active compounds read low 0.995 | locus YJL187C, strain SWE1 (second series), active compounds read low 1.01 | locus YJL187C, strain SWE1, active compounds read low 0.981 | locus YJR043C, strain POL32, active compounds read low 1.01 | locus YJR066W, strain TOR1, active compounds read low 0.949
